The record followed here is PubChem BioAssay (EPA / NIEHS).

Read-out in assay [1]: TIMP metallopeptidase inhibitor 2 (TIMP2), TIMP2 (gene 7077)
The assay can be described thus: BSK_KF3CT_TIMP2: BioMAP Diversity Plus: KF3CT Assay for TIMP metallopeptidase inhibitor 2 (TIMP2) Biomarker Activity (AID 2283071). The note with it: primary human keratinocytes with fibroblasts; actives raise or lower the signal. In outline: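 ELISA readout of TIMP-2 in keratinocyte plus foreskin fibroblast co-cultures (human skin primary cells), 24 h post-dose. Gain or loss of signal fitted relative to DMSO.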

Read-out in assay [2]: Transforming growth factor beta 1 (TGFb1), TGFB1 (gene 7040)
Put plainly: BSK_KF3CT_TGFb1: BioMAP Diversity Plus: KF3CT Assay for Transforming growth factor beta 1 (TGFb1) Biomarker Activity (AID 2283072). The note with it: primary human keratinocytes with fibroblasts; actives raise or lower the signal. In outline:
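Read-out: ELISA for TGF-b1 in keratinocyte/foreskin fibroblast human skin co-culture, 24 h after dosing; bidirectional curve fit vs DMSO baseline; gain or loss of signal scored.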

Read-out in assay [3]: C-C motif chemokine 2 (Homo sapiens) (UniProt P13500)
The assay can be described thus: BSK_KF3CT_MCP1: BioMAP Diversity Plus: KF3CT Assay for Monocyte Chemoattractant Protein 1 (MCP1/CCL2) Biomarker Activity (AID 2283073). The note with it: primary human keratinocytes with fibroblasts; actives raise or lower the signal. In outline:
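Human keratinocyte plus foreskin fibroblast primary co-culture exposed to chemical for 24 h. MCP-1 levels measured by ELISA. Bidirectional curve fitting relative to DMSO negative control as baseline.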

Read-out in assay [4]: Matrix Metallopeptidase 9 (MMP9), MMP9 (gene 4318)
The assay can be described thus: BSK_KF3CT_MMP9: BioMAP Diversity Plus: KF3CT Assay for Matrix Metallopeptidase 9 (MMP9) Biomarker Activity (AID 2283074). The note with it: primary human keratinocytes with fibroblasts; actives raise or lower the signal. Summed up: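 ELISA read-out of MMP-9 at 24 h post-dosing in a co-culture of human skin keratinocytes and foreskin fibroblasts. Gain or loss of signal was fitted in both directions against DMSO.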

Read-out in assay [5]: urokinase plasminogen activator (uPA), PLAU (gene 5328)
The assay can be described thus: BSK_KF3CT_uPA: BioMAP Diversity Plus: KF3CT Assay for urokinase plasminogen activator (uPA) Biomarker Activity (AID 2283075). Particulars: primary human keratinocytes with fibroblasts; actives raise or lower the signal. Summed up: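 Skin co-culture (keratinocytes + foreskin fibroblasts), human primary; 24 h post-dose; uPA by ELISA; gain/loss fit vs DMSO baseline.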

Read-out in assay [6]: CD40, CD40 (gene 958)
Put plainly: BSK_LPS_CD40: BioMAP Diversity Plus: LPS Assay for CD40 Biomarker Activity (AID 2283076). The note with it: primary human HUVEC with PBMC; actives raise or lower the signal. In outline: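 Primary human umbilical vein endothelial cells co-cultured with peripheral blood mononuclear cells, LPS-stimulated, were dosed with chemical and read 24 h later. CD40 levels were measured by ELISA and fitted bidirectionally against DMSO as negative control and baseline.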

Read-out in assay [7]: E-selectin (Homo sapiens) (UniProt P16581)
The assay can be described thus: BSK_LPS_Eselectin: BioMAP Diversity Plus: LPS Assay for Eselectin Biomarker Activity (AID 2283077). The note with it: primary human HUVEC with PBMC; actives raise or lower the signal. In outline:
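Human umbilical vein endothelial cells co-cultured with peripheral blood mononuclear cells under LPS stimulation; E-selectin measured by ELISA 24 h after chemical dosing. Activity fitted bidirectionally against DMSO as negative control and baseline.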

Read-out in assay [8]: Interleukin-8 (IL8), CXCL8 (gene 3576)
Put plainly: BSK_LPS_IL8: BioMAP Diversity Plus: LPS Assay for Interleukin-8 (IL8) Biomarker Activity (AID 2283078). Particulars: primary human HUVEC with PBMC; actives raise or lower the signal. Summed up:
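Human umbilical vein endothelial cells co-cultured with PBMC were stimulated with LPS; IL-8 levels were measured by ELISA 24 h after chemical dosing. Activity was fitted bidirectionally against DMSO as negative control and baseline.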

Assay [9] in a line: BSK_LPS_SRB: Viability Assessment in the BioMAP Diversity Plus: LPS Assay (AID 2283079).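 Further: total protein by sulforhodamine B absorbance as a cytotoxicity measure; measured one day after compound addition.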 The note with it: primary human HUVEC with PBMC. In outline: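 Human umbilical vein endothelial cells co-cultured with PBMC (LPS system) were dosed for 24 h. Total protein was stained with 0.1% sulforhodamine B after 10% TCA fixation, read at 560 nm, and fitted bidirectionally against DMSO baseline.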

Read-out in assay [10]: Interleukin-1 alpha (IL1a), IL1A (gene 3552)
The assay can be described thus: BSK_LPS_IL1a: BioMAP Diversity Plus: LPS Assay for Interleukin-1 alpha (IL1a) Biomarker Activity (AID 2283080). Particulars: primary human HUVEC with PBMC; actives raise or lower the signal. Summed up:
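Human umbilical vein endothelial cells co-cultured with peripheral blood mononuclear cells were LPS-stimulated and exposed to test chemicals for 24 h. IL-1 alpha was quantified by ELISA, with bidirectional curve fitting against DMSO as the negative control and baseline.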

Read-out in assay [11]: Monocyte Chemoattractant Protein-1 (MCP1), CCL2 (gene 6347)
Put plainly: BSK_LPS_MCP1: BioMAP Diversity Plus: LPS Assay for Monocyte Chemoattractant Protein-1 (MCP1) Biomarker Activity (AID 2283081). Particulars: primary human HUVEC with PBMC; actives raise or lower the signal. Summed up: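 HUVEC plus PBMC co-culture (human primary cells, LPS system) exposed to test chemical for 24 h; MCP-1 measured by ELISA. Bidirectional curve fitting against DMSO baseline; parallel SRB total-protein staining flags overt cytotoxicity.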

Assay [12] is described as follows: BSK_LPS_PGE2: BioMAP Diversity Plus: LPS Assay for Prostaglandin E2 (PGE2) Biomarker Activity (AID 2283082).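 On AC50: secreted prostaglandin E2 measured by ELISA in LPS-stimulated co-culture.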 The note with it: primary human HUVEC with PBMC; actives raise or lower the signal. In outline: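 ELISA read-out of PGE2 from human umbilical vein endothelial cells co-cultured with peripheral blood mononuclear cells under LPS, 24 h post-dose. Gain or loss of signal scored relative to DMSO baseline.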

Read-out in assay [13]: Macrophage colony-stimulating factor (MCSF), CSF1 (gene 1435)
The assay can be described thus: BSK_LPS_MCSF: BioMAP Diversity Plus: LPS Assay for Macrophage colony-stimulating factor (MCSF) Biomarker Activity (AID 2283083). The note with it: primary human HUVEC with PBMC; actives raise or lower the signal. Summed up: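 Human umbilical vein endothelial cells co-cultured with peripheral blood mononuclear cells were exposed to compound for 24 h. M-CSF levels were measured by ELISA, and bidirectional curve fitting used DMSO as the negative control and baseline.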

Read-out in assay [14]: Tissue Factor, F3 (gene 2152)
The assay can be described thus: BSK_LPS_TissueFactor: BioMAP Diversity Plus: LPS Assay for Tissue Factor Biomarker Activity (AID 2283084). Particulars: primary human HUVEC with PBMC; actives raise or lower the signal. Summed up:
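Human umbilical vein endothelial cells co-cultured with peripheral blood mononuclear cells were dosed and stimulated with LPS. Cell-surface CD142 was quantified by ELISA at 24 h. Activity was fitted bidirectionally against DMSO baseline.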

Read-out in assay [15]: Tumor necrosis factor (Homo sapiens) (UniProt P01375)
Put plainly: BSK_LPS_TNFa: BioMAP Diversity Plus: LPS Assay for Tumour Necrosis Factor alpha (TNFa) Biomarker Activity (AID 2283085).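 On AC50: TNFa protein level quantified by ELISA in the co-culture.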 The note with it: primary human HUVEC with PBMC; actives raise or lower the signal. In outline:
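HUVEC/PBMC co-culture, LPS-stimulated; 24 h post-dose; TNFa by ELISA; gain or loss of signal fitted bidirectionally vs DMSO baseline.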

Read-out in assay [16]: Vascular cell adhesion molecule 1 (VCAM1), VCAM1 (gene 7412)
Put plainly: BSK_LPS_VCAM1: BioMAP Diversity Plus: LPS Assay for Vascular cell adhesion molecule 1 (VCAM1) Biomarker Activity (AID 2283086). Particulars: primary human HUVEC with PBMC; actives raise or lower the signal. Summed up:
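ELISA read-out of VCAM-1 at 24 h post-dosing in an LPS-driven HUVEC/PBMC primary human co-culture; gain or loss of signal fitted bidirectionally against DMSO baseline. Cytotoxicity tracked in parallel cultures by SRB total-protein staining.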

Read-out in a further assay: CD38, CD38 (gene 952)
The assay can be described thus: BSK_SAg_CD38: BioMAP Diversity Plus: SAg Assay for CD38 Biomarker Activity (AID 2283087). Particulars: primary human HUVEC with PBMC; actives raise or lower the signal. In outline:
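Measures CD38 on a human endothelial/PBMC co-culture driven by SEB and TSST-1, 24 h after compound exposure, using ELISA with fluorescence detection; DMSO defines baseline for bidirectional curve fitting.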

Read-out in assay [17]: CD40, CD40 (gene 958)
The assay can be described thus: BSK_SAg_CD40: BioMAP Diversity Plus: SAg Assay for CD40 Biomarker Activity (AID 2283088). Particulars: primary human HUVEC with PBMC; actives raise or lower the signal. Summed up: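 Human umbilical vein endothelial cells co-cultured with PBMC; CD40 levels measured by ELISA with fluorescence read-out 24 h after chemical dosing. Gain or loss of signal fitted bidirectionally against DMSO baseline.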

Read-out in another assay: CD69, CD69 (gene 969)
Put plainly: BSK_SAg_CD69: BioMAP Diversity Plus: SAg Assay for CD69 Biomarker Activity (AID 2283089). Particulars: primary human HUVEC with PBMC; actives raise or lower the signal. Summed up:
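Values derive from bidirectional fitting relative to DMSO vehicle. Cells: umbilical vein endothelium plus peripheral blood mononuclear cells, treated 24 h before fluorescent ELISA for CD69.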

Read-out in assay [18]: Monocyte Chemoattractant Protein-1 (MCP1), CCL2 (gene 6347)
Put plainly: BSK_SAg_MCP1: BioMAP Diversity Plus: SAg Assay for Monocyte Chemoattractant Protein-1 (MCP1) Biomarker Activity (AID 2283090). The note with it: primary human HUVEC with PBMC; actives raise or lower the signal. In outline: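 Values derive from bidirectional fitting of ELISA-measured MCP1 against DMSO controls. Readings were taken 24 h after dosing human vascular endothelial cells co-cultured with peripheral blood mononuclear cells under superantigen stimulation.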

“And” between values parts separate entries of the source, which are not always exact repeats. Identical values can stand only once. Where a structure was tested more than once in an assay, its records may differ in their call. The source made the active and inactive calls. How the source made its calls: active means hit-call score of the fitted dose curve at least 0.9, where 1 is the maximum; inactive means score below 0.9.

Chain of E-selectin (Homo sapiens) (P16581 whole entry, looked up): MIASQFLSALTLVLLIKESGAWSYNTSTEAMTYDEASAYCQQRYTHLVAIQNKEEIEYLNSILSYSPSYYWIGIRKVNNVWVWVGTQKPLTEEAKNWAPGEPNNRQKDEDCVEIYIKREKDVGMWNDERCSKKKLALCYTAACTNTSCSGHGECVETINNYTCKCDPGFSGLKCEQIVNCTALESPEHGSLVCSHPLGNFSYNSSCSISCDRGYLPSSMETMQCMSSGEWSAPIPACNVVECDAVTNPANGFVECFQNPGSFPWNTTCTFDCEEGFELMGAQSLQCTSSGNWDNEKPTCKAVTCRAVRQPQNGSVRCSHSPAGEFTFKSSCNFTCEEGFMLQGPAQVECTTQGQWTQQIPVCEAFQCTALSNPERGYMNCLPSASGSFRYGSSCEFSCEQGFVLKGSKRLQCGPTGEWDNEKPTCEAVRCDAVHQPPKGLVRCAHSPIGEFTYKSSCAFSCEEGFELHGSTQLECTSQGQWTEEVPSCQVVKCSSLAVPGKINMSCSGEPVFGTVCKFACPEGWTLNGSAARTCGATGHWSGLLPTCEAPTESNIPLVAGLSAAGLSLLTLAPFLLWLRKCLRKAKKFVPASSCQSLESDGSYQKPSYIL
Chain of Tumor necrosis factor (Homo sapiens) (P01375 whole entry, looked up): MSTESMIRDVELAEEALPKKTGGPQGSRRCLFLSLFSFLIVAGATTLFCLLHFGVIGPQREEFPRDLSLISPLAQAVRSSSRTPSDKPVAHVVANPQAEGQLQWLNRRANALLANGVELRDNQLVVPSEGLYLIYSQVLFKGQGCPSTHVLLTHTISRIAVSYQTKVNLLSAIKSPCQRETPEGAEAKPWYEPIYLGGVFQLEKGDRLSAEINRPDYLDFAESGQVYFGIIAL

`COP(=S)(OC)Oc1ccc(SC)c(C)c1`: the outcome in assay [1] was “inactive”; in assay [2], “inactive”; in [3], “inactive”; in [4] it was “inactive”; in assay [5], “inactive”; with CD40, CD40 (gene 958) [6], “inactive”. Also, the result in [7], in [8], in [10], in assay [11], in [14] and in [15] was inactive. For the same compound, the outcome in [16] was “inactive”; in the assay with CD38, CD38 (gene 952) it was “inactive”; with CD40, CD40 (gene 958) [17], “inactive”; with CD69, CD69 (gene 969), “inactive”; in assay [18], “inactive”. The values for the concentration at half-maximal activity (AC50) in assay [9], in [12] and in [13] were 30.6 µM (active), 30.1 µM (active) and 15.9 µM (active), respectively.
As for `O=C(O)C(F)(F)C(F)(F)C(F)(F)C(F)(F)C(F)(F)C(F)(F)C(F)(F)F`, the outcome in assay [1] was “inactive”; in assay [2], “inactive”; in assay [3] it was “inactive”; in [4], “inactive”; in assay [5] it was “inactive”; in the assay with CD40, CD40 (gene 958) [6], “inactive”. For the same compound, the outcome in [7], in assay [8], in assay [9], in [10], in assay [11] and in assay [12] was inactive. Further, the outcome in [13] was “inactive”; in [14] it was “inactive”; in assay [15] it was “inactive”; in [16], “inactive”; in the assay with CD38, CD38 (gene 952), “inactive”; with CD40, CD40 (gene 958) [17], “inactive”. The outcome is “inactive” with CD69, CD69 (gene 969) and “inactive” in assay [18]. The AC50 with CD40, CD40 (gene 958) [6] was 23.1 µM (active); in assay [7], 16.1 µM (active); in [8] it was 30 µM (active) and 13.3 µM (active); in assay [12], 35.5 µM (active) and 27.5 µM (active); in assay [15] it was 9.76 µM (active).

Broadly, the AC50 is the concentration at which the activity in the assay is half-maximal.
